Values joined by “and” are separate entries in the source; they are usually repeats but may differ in a detail not shown here. Equal entries are not always repeated. Structures can show the parent of a compound that is named as a salt.
Experiments:
Test in all cases: cell viability relative to vehicle control; higher = less cytotoxic
Conditions in all cases: 10 µM
K562 = tested on: K562
Summary of the method: (§1)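 CRISPR-edited SRSF2 P95 mutant and isogenic wild-type clones of four leukaemia lines were screened against Selleck bioactive, kinase and epigenetic probe libraries, with identity-inconsistent compounds removed. Compounds were acoustically dispensed into 384-well plates at a single 10 µM dose, with 2000 cells in 50 µL medium per well. After 48 h, supernatant was removed and CellTiter-Glo luminescence was read. Viability was expressed as percent of the on-plate DMSO vehicle control, analysed in Genedata Screener.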

MARIMO = tested on: MARIMO
Summary of the method: as §1

MOLM14 = tested on: MOLM14
Summary of the method: as §1

OCI-AML2 = tested on: OCI-AML2
Summary of the method: as §1

SMILES | cell viability (K562; SRSF2 genotype: SRSF2 P95H/wt) | cell viability (K562; SRSF2 genotype: SRSF2 wt/wt) [%] | cell viability (MARIMO; SRSF2 genotype: SRSF2 P95H/wt) [%] | cell viability (MARIMO; SRSF2 genotype: SRSF2 wt/wt) [%] | cell viability (MOLM14; SRSF2 genotype: SRSF2 P95H/wt) [%] | cell viability (MOLM14; SRSF2 genotype: SRSF2 wt/wt) [%] | cell viability (OCI-AML2; SRSF2 genotype: P95H/wt) [%] | cell viability (OCI-AML2; SRSF2 genotype: wt/wt) [%]
CC(C)(C)c1cnc(CSc2cnc(NC(=O)C3CCNCC3)s2)o1 | 24.3% and 35.5% | 27.3 | 9.12 | 4.42 | 3.75 | 0.63 | 4.54 | 18.1
O=c1c(O)c(-c2ccc(O)c(O)c2)oc2cc(O)cc(O)c12 [Quercetin dihydrate (Sophoretin)] | 107% and 99.5% | 92.6 | 98.4 | 98 | 100 | 99.6 | 97.4 | 96.5
C=CC[S+]([O-])C[C@H](N)C(=O)O (stereo not given in full) [Alliin] | 105% | 107 | 104 | 96.5 | 114 | 107 | 102 | 98.2
C[C@@H]([C@H](C)O)[C@H](N)C(=O)O [(4S)-4-Hydroxy-L-isoleucine] | 105% and 96.3% | 102 | 100 | 102 | 111 | 102 | 108 | 104
Cc1c(NC(=O)OC[C@@H]2COCCN2)cn2ncnc(Nc3ccc4c(cnn4Cc4cccc(F)c4)c3)c12 | 75.3% and 73.2% | 71.7 | 76.4 | 79.8 | 63.8 | 69.6 | 68.7 | 64.8
NC(=O)c1cccnc1 [Nicotinamide (Vitamin B3)] | 106% and 112% | 113 | 107 | 103 | 105 | 104 | 104 | 111
Oc1ccc(Nc2nc(-c3ccc(Cl)cc3)cs2)cc1 | 49.4% and 65.5% | 66.4 | 38.8 | 36.5 | 40.9 | 39.6 | 42.1 | 42.1
Cc1nc(Nc2ncc(C(=O)Nc3c(C)cccc3Cl)s2)cc(N2CCN(CCO)CC2)n1 [Dasatinib] | 21.5% and 39.8% | 27.1 | 68.1 | 61.3 | 40.3 | 35.1 | 31.8 | 40.6
CCOC(=O)C1=C[C@@H](OC(CC)CC)[C@H](NC(C)=O)[C@@H](N)C1 [Oseltamivir Phosphate] | 103% and 105% | 104 | 102 | 106 | 110 | 109 | 110 | 104
CC(/C=C1\SC(=S)N(CC(=O)O)C1=O)=C\c1ccccc1 [Epalrestat] | 99.9% and 110% | 107 | 104 | 102 | 106 | 103 | 102 | 95.3
Cn1cc(C2=C(c3ccc(Cl)cc3Cl)C(=O)NC2=O)c2ccccc21 | 97.9% and 94.8% | 94.2 | 94.7 | 105 | 103 | 99.1 | 95.8 | 107
COC(=O)/C=C/C(=O)OC [Dimethyl Fumarate] | 101% and 108% | 94.7 | 103 | 95.6 | 102 | 99.5 | 111 | 110
O=c1[nH]c(=O)n([C@H]2C[C@H](O)[C@@H](CO)O2)cc1/C=C/Br [Brivudine] | 97.4% and 92% | 103 | 101 | 102 | 95.6 | 105 | 99.8 | 107
C=CC(=O)Nc1cc(N2CCN(CC)CC2)ccc1Nc1cc(N(C)C(=O)Nc2c(Cl)c(OC)cc(OC)c2Cl)ncn1 | 26.8% and 16.8% | 28.7 | 37.6 | 31.7 | 0.69 | 0.44 | 1.37 | 1.1
O=CC[C@@H](O)[C@H](O)[C@H](O)CO [2-Deoxy-D-glucose] | 104% and 94.5% | 99.2 | 101 | 107 | 102 | 101 | 91.3 | 108
C=C1CCN([C@H](C)[C@](O)(Cn2cncn2)c2ccc(F)cc2F)CC1 [Efinaconazole] | 86.9% and 94% | 96.9 | 76.3 | 88.3 | 85.8 | 95.8 | 82.2 | 83.5
CC1(C)CCCC2(C)OC(=O)C=C12 (stereo not given) [Dihydroactinidiolide] | 104% and 93.7% | 94.5 | 97.6 | 104 | 93.8 | 99.7 | 91.1 | 104
CC(=O)c1ccc(O)c(C(=O)O)c1 [5-Acetylsalicylic acid] | 110% and 106% | 98 | 106 | 112 | 101 | 107 | 102 | 105
COC(=O)[C@@H]1CC2=CC(=O)CC[C@]2(C)[C@@]23O[C@@H]2C[C@@]2(C)[C@@H](CC[C@@]24CCC(=O)O4)[C@H]13 [Eplerenone] | 98.4% and 103% | 103 | 98 | 103 | 107 | 95.6 | 100 | 101
Clc1ccc2c(N3CCN(CCCN4CCN(c5ccnc6cc(Cl)ccc56)CC4)CC3)ccnc2c1 [Piperaquine phosphate] | 99.4% and 95% | 98.2 | 93.8 | 103 | 85.3 | 102 | 92.7 | 88

SMILES | cell viability (K562; SRSF2 genotype: SRSF2 P95H/wt) | cell viability (K562; SRSF2 genotype: SRSF2 wt/wt) [%] | cell viability (MARIMO; SRSF2 genotype: SRSF2 P95H/wt) [%] | cell viability (MARIMO; SRSF2 genotype: SRSF2 wt/wt) [%] | cell viability (MOLM14; SRSF2 genotype: SRSF2 P95H/wt) [%] | cell viability (MOLM14; SRSF2 genotype: SRSF2 wt/wt) [%] | cell viability (OCI-AML2; SRSF2 genotype: P95H/wt) [%] | cell viability (OCI-AML2; SRSF2 genotype: wt/wt) [%]
COc1cc2ncc(-c3ccccc3)nc2cc1OC [Tyrphostin AG 1296 (AG 1296)] | 90.3% and 94.9% | 93 | 81.5 | 82.2 | 48.2 | 56 | 69.5 | 65.6
CC(C)C(=O)Nc1ccc([N+](=O)[O-])c(C(F)(F)F)c1 [Flutamide (Eulexin)] | 92.3% and 90.8% | 101 | 90.3 | 92.3 | 96.8 | 95.4 | 90.5 | 90.1
Cn1cc(-c2ccc3nnc(Sc4ccc5ncccc5c4)n3n2)cn1 | 92% and 94.2% | 96.6 | 90 | 101 | 98 | 99 | 98 | 94.3
Cc1ncc([N+](=O)[O-])n1CCO [Metronidazole (Flagyl)] | 105% and 104% | 109 | 107 | 109 | 104 | 103 | 106 | 111
COc1ccc2cc1Oc1ccc(cc1)C[C@H]1c3cc(c(OC)cc3CCN1C)Oc1c(O)c(OC)cc3c1[C@H](C2)N(C)CC3 [(+)-Fangchinoline] | 4.1% and 4.98% | 3.92 | 12.2 | 1.33 | 0.71 | 0.57 | 0.52 | 0.71
CCn1cc(C(=O)O)c(=O)c2cc(F)c(N3CCN(C)CC3)cc21 [Pefloxacin Mesylate Dihydrate] | 83.5% and 78% | 80.7 | 88 | 94.2 | 87.7 | 92.1 | 90.9 | 94.8
O=C1CC(=O)c2c(Cl)c(Cl)c(Cl)c(Cl)c21 | 92.3% and 95% | 92.2 | 99.7 | 96.6 | 95.3 | 93.7 | 99.7 | 104
COc1cc2nccc(Oc3ccc(NC(=O)Nc4cc(C)on4)c(Cl)c3)c2cc1OC [Tivozanib (AV-951)] | 11.4% and 16.2% | 21.9 | 56.2 | 61.4 | 11.3 | 10.3 | 26.1 | 29.9
Cn1nnnc1SCC1=C(C(=O)O)N2C(=O)[C@@H](NC(=O)[C@H](OC=O)c3ccccc3)[C@H]2SC1 [S3638 Cefamandole (nafate).cdx] | 103% and 97.5% | 102 | 97.5 | 103 | 99.4 | 104 | 97.7 | 97.6
O=C(O)C(=O)O [Oxalic acid] | 99% and 94.9% | 90 | 95.8 | 94.5 | 95.2 | 94.3 | 99.2 | 99.6
O=C(NC[C@H](O)CN1CCc2ccccc2C1)c1cc(NC2COC2)ncn1 | 95.9% and 92.8% | 95.6 | 87.6 | 98.1 | 88.8 | 92.6 | 76.3 | 77.1
CC1=C(C(=O)OC(C)C)C(c2cccc([N+](=O)[O-])c2)C(C(=O)OC2CN(C(c3ccccc3)c3ccccc3)C2)=C(N)N1 (stereo not given) [Azelnidipine] | 74.3% and 58.4% | 58.8 | 58.1 | 80.1 | 82.1 | 82.3 | 71.3 | 58
CCCN[C@H]1CCc2nc(N)sc2C1 [Pramipexole (Mirapex)] | 102% and 81.8% | 83.3 | 81.9 | 83.9 | 71.3 | 84.3 | 80.9 | 87.8
Cc1ncc(COP(=O)(O)O)c(C=O)c1O [Pyridoxal phosphate] | 103% and 104% | 105 | 100 | 106 | 100 | 106 | 103 | 110
CN1[C@@H]2CC[C@H]1C[C@@H](OC(=O)c1c[nH]c3ccccc13)C2 [Tropisetron HCl] | 97.5% and 100% | 96.6 | 102 | 102 | 104 | 102 | 101 | 105
CCc1ccc(C(=O)C(C)CN2CCCCC2)cc1 (stereo not given) [Eperisone hydrochloride] | 91.5% and 94.7% | 93.1 | 81.3 | 95.5 | 38.1 | 70 | 33.5 | 47.8
CCOCc1nc2c(N)nc3ccccc3c2n1CC(C)(C)O [Resiquimod] | 94.5% and 96% | 92.3 | 86 | 87.6 | 97.1 | 96.1 | 95.8 | 98.8
CCCCNc1ncc(-c2ccc(CN3CCOCC3)cn2)c(NC2CCC(O)CC2)n1 (stereo not given) | 70.7% and 94.8% | 88 | 60.7 | 62.3 | 7.3 | 4.78 | 16.1 | 22.9
CC1OC(OC2C(CO)OC(OCC3OC(OC(=O)C45CCC(C)(C)CC4C4=CCC6C7(C)CCC(OC8OCC(O)C(O)C8OC8OC(C)C(O)C(O)C8O)C(C)(CO)C7CCC6(C)C4(C)CC5)C(O)C(O)C3O)C(O)C2O)C(O)C(O)C1O (stereo not given) [Hederacoside C] | 101% and 93% | 95.3 | 96.9 | 101 | 97.3 | 98 | 93.5 | 106
C=CC(=O)Nc1ccc(CN2C(=O)N(c3cc(OC)cc(OC)c3)Cc3cnc(Nc4ccc(N5CCN(C)CC5)cc4)nc32)cc1 | 66.2% and 73.3% | 77.8 | 81.2 | 78.8 | 37.9 | 40.1 | 25.8 | 34.5

Reference: the supplement of paper PMC10981050
